From PubChem
In the library only some 3% were active in any assay of this set; here they are far more common.
esBAF inh – blocks esBAF chromatin remodeling in mouse ES cells. AID 602393. reporter increase, % at 12.5 µM. 350,000 tested, 2% active. Bmi1-luciferase knock-in reporter, 24 h; 100% = twice the neutral-well signal; in the data active means activation above about 40%; inconclusive means no clear call, values can overlap the other calls;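 further: 0% = median of the plate's neutral control wells and 100% = double that signal; a rise in the Bmi1 reporter signal indicates esBAF inhibition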
C2C12 statin – suppression of simvastatin myotoxicity; C2C12 myotubes + simvastatin, ATP luminescence, 48 h; scaled: DMSO 0, geranylgeraniol control 100; rescue of ATP level, % at 7.49 µM; AID 602340; 330,000 tested, 0.78% active;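 active means mean ATP rescue above about 67%, or every replicate alone reaching that limit, limit read from the data, passing the limit was not always enough; inconclusive means no clear call, values can overlap the other calls; inactive means mean under the limit and some replicate under it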;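 further: myotubes were challenged with 10 µM simvastatin during compound exposure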
Wnt act – Wnt/beta-catenin pathway activation; activation, % at 9.35 µM; Wnt/beta-catenin reporter cell assay, activator, plate reader; 300,000 tested, 1.2% active; in the data active means activation above about 30%, passing the limit was not always enough; inconclusive means no clear call, values can overlap the other calls;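 further: 0% = neutral control wells and 100% = positive control wells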
MITF TRPM1 HTS – activators of MITF-driven TRPM1 promoter activity in SK-MEL-5 cells. activation, % at 12.5 µM. AID 588334. SK-MEL-5 TRPM1-promoter luciferase, 24 h; % of positive control, neutral wells = 0. 300,000 tested, 0.75% active;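 active means mean activation of at least 80% with every replicate also reaching 80%; inconclusive means mean reaches 80% but some replicate falls short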;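 further: 0% = neutral control wells and 100% = parthenolide positive control wells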
Numbers without * were called inactive; ? = inconclusive; nt = no result given.

SMILES	esBAF inh	C2C12 statin	Wnt act	MITF TRPM1 HTS
N#C/C(=C/c1ccc(N2CCOCC2)o1)C(=O)Nc1ccccc1	36	-1	50*	58
O=C(Nc1ccc(F)cc1F)NC1CC1	nt	nt	0	-6
Cc1ccccc1-c1nc2cc(Cl)ccc2c(=O)o1	nt	nt	-3	-37
CCN(CC)CCOc1nnc(-c2ccc(C)cc2)c2ccccc12	-4	7	nt	3
COCC(=O)Nc1ccc2c(c1)C(=O)N(C)[C@@H]1CC[C@@H](CC(=O)O)O[C@H]1CO2	1	-29	nt	nt
CC(C)NC(=O)c1cc(-c2ccc(Br)cc2)on1	32	-16	nt	111*
COc1ccc(CN(C)C[C@H]2Oc3ccc(NS(=O)(=O)c4ccc(F)cc4)cc3CC(=O)N([C@@H](C)CO)C[C@@H]2C)cc1	0	67*	nt	nt
O=S(=O)(c1ccccc1)N1C[C@H]2[C@@H](c3ccccc31)[C@@H](CO)N2Cc1ccccc1	-1	16	nt	nt
C[C@H](CO)N1C[C@H](C)[C@@H](CN(C)S(=O)(=O)c2cccs2)Oc2c(NS(=O)(=O)c3cn(C)cn3)cccc2C1=O	0	6	47*	11
COc1ccc(Br)c(C(=O)Nc2nc3ccccc3[nH]2)c1	49*	12	6	92*
Cc1ccccc1OCCCC(=O)Nc1ccccc1C(F)(F)F	-6	3	-1	0
N#C/C(=C\Nc1ccc2c(c1)OCCO2)c1nc2ccccc2[nH]1	44*	-24	nt	77
C[C@H]1CN([C@@H](C)CO)S(=O)(=O)c2ccc(-c3cccnc3)cc2O[C@@H]1CN(C)C(=O)C1CCCCC1	0	-14	nt	nt
CN(C)c1ccc2c(c1)[C@@H]1C[C@@H](CC(=O)NCc3ccc(Cl)cc3)O[C@H](CO)[C@@H]1O2	3	6	nt	nt
O=C(CCSCCc1ccccn1)Nc1ccc(Cc2ccncc2)cc1	-13	10	-1	9
CC(C)(O)[C@H]1Cc2cc3ccc(=O)oc3cc2O1	0	6	11	98*
CN(C)Cc1csc(NC(=O)Nc2ccccc2Oc2ccccc2)n1	-2	73*	-1	nt
O=C(NC(=S)N(CCO)Cc1ccccc1)c1ccc(S(=O)(=O)N2CCCC2)cc1	nt	nt	45*	-1
O=C(OCC(=O)c1ccc[nH]1)C1=COCCO1	1	2	-1	5
CO[C@H]1CN(C)C(=O)c2cc(NC(=O)C3CC3)ccc2OC[C@H](C)N(C(=O)c2ccccn2)C[C@@H]1C	-1	-4	nt	nt
C[C@@H]1CN([C@H](C)CO)C(=O)c2cc(NC(=O)c3ccncc3)ccc2O[C@@H](C)CCCCO[C@H]1CN(C)C(=O)Nc1ccc2c(c1)OCO2	21	nt	nt	nt
Cc1cn(CCC(=O)Nc2ccc(N3CCOCC3)cc2)c2ccccc12	?	-4	16	81*
O=C(NC(=S)Nc1ccc(N2CCCCC2)cc1)c1ccco1	31	-36	28	110*
COc1ccc2oc(=O)c(-c3nc4ccccc4o3)cc2c1	nt	nt	103*	43
Cc1ccc(CN2CN(S(=O)(=O)c3cccs3)c3nc4ccccc4nc32)cc1	70*	4	nt	66
SMILES	esBAF inh	C2C12 statin	Wnt act	MITF TRPM1 HTS
O=C(Nc1nc2c(s1)CCCC2)Oc1ccccc1	4	1	nt	14
O=C(Nc1ccc(SC(F)F)cc1)c1ccccc1F	nt	nt	17	80
O=C(Nc1nc2cc3c(cc2s1)OCO3)C1CCCCC1	nt	nt	32*	76
COc1ccccc1NC1=NCC(=O)N1Cc1ccccc1	5	88*	-1	2
Cc1nc2cc3nc(C)sc3cc2s1	50*	11	nt	?
O=C1CCC(C(=O)N2CCCCO2)CN1CCc1ccccc1 (stereo unspecified)	51*	-6	28	66
COc1ccccc1-c1cn(CC[C@@H]2CC[C@H](NC(=O)C3CCCCC3)[C@H](CO)O2)nn1	4	-2	nt	nt
C[C@H]1CN([C@@H](C)CO)C(=O)c2cccc(NC(=O)C3CCCCC3)c2O[C@@H]1CN(C)S(=O)(=O)c1ccc(Cl)cc1	-1	119*	nt	nt
CC(=O)Nc1c(O)nc(SCC(=O)Nc2ccc(C(C)=O)cc2)[nH]c1=O	76*	3	1	77
CCSc1nnc2nc(C)cc(C)n12	nt	nt	-1	-6
CCC(=O)Nc1cccc(NC(=S)NC(=O)c2cccs2)c1	nt	nt	nt	86*
Clc1ccccc1CSc1cc2c(nn1)-c1ccccc1CC2	88*	-15	nt	58
C[C@@H]1CN([C@@H](C)CO)C(=O)c2cccc(NC(=O)c3ccc(-c4nccs4)cc3)c2O[C@@H]1CN(C)CC1CC1	3	1	nt	nt
COc1ccc(CN(C)C[C@H]2OCCCC[C@H](C)Oc3ccc(NS(=O)(=O)c4ccccc4)cc3C(=O)N([C@@H](C)CO)C[C@@H]2C)cc1	-3	nt	nt	nt
COc1ccc(N=Cc2c(OC)ccc3ccccc23)cc1	nt	nt	1	nt
COc1cc(C#Cc2c(-c3ccccc3)n(C)c3ccccc23)cc(OC)c1	-13	-28	-2	4
N#C/C(=C/c1ccc(N2CCCCC2)o1)c1cccc(F)c1	74*	27	3	46
COc1ccc2c(c1)CC/C2=N\OC(=O)c1ccccc1C	nt	nt	3	117*
C[C@H](CO)N1C[C@H](C)[C@H](CN(C)C(=O)C2CCC2)Oc2ncc(-c3ccc(F)cc3)cc2C1=O	-1	-2	nt	nt
O=C(NCC1CCCCC1)[C@@H]1N[C@@H]2c3ccc(C4=CCCC4)c(=O)n3C[C@@H]2[C@H]1CO	-4	-5	nt	nt
O=C(C[C@@H]1CC[C@@H](NS(=O)(=O)c2ccc(F)cc2)[C@H](CO)O1)NCCN1CCCCC1	-4	0	nt	nt
C[C@H](CO)N1C[C@H](C)[C@H](CN(C)Cc2ccncc2)OCCCC[C@H](C)Oc2ccc(NC(=O)Nc3ccc(C(F)(F)F)cc3)cc2C1=O	-1	nt	nt	nt
Cc1nn(-c2nc3ccccc3s2)c(C)c1Oc1ccccc1O	45*	7	nt	77
C(/CCc1ccccc1)=N\Nc1nc2ccccc2[nH]1	nt	nt	40*	5
N#Cc1cccc(-n2nnnc2-c2ccc3c(c2)OCO3)c1	15	nt	0	14
Cc1ccc(N=Nc2c(N)nn(-c3ccccc3)c2N)cc1	nt	nt	33*	10
COC(=O)C1=C(CSCc2ccccc2)NC(=O)NC1c1cc(C)ccc1C (stereo unspecified)	8	9	-1	4
O=C(Oc1ccc2c(=O)c(Oc3ccc4ccccc4c3)coc2c1)c1ccco1	nt	nt	nt	-7
COc1ccc(C2C3=C(CC(C)(C)CC3=O)Nc3c2c(=O)[nH]c(=O)n3Cc2ccccc2)cc1OC (stereo unspecified)	3	-5	nt	13
